Compound activity as filed in PubChem.
BoNT F protease: blocks Botulinum neurotoxin F light chain protease. Multiplex microsphere protease cleavage assay, flow cytometry. inhibition, % at 10 µM. 360,000 compounds, 0.22% hits. AID 588497; in the data active = inhibition above about 35%, passing the limit was not always enough; inconclusive = no clear call, values can overlap the other calls; note: plate controls were buffer without enzyme for full effect and enzyme alone for no effect
Anthrax LF prot: blocks Bacillus anthracis lethal factor protease; inhibition, % at 10 µM; multiplex microsphere protease cleavage assay, LF; 360,000 compounds, 0.12% hits; P15917; AID 588501; note: plate controls were buffer without enzyme for full effect and enzyme alone for no effect
Target sequence (P15917 whole entry, looked up): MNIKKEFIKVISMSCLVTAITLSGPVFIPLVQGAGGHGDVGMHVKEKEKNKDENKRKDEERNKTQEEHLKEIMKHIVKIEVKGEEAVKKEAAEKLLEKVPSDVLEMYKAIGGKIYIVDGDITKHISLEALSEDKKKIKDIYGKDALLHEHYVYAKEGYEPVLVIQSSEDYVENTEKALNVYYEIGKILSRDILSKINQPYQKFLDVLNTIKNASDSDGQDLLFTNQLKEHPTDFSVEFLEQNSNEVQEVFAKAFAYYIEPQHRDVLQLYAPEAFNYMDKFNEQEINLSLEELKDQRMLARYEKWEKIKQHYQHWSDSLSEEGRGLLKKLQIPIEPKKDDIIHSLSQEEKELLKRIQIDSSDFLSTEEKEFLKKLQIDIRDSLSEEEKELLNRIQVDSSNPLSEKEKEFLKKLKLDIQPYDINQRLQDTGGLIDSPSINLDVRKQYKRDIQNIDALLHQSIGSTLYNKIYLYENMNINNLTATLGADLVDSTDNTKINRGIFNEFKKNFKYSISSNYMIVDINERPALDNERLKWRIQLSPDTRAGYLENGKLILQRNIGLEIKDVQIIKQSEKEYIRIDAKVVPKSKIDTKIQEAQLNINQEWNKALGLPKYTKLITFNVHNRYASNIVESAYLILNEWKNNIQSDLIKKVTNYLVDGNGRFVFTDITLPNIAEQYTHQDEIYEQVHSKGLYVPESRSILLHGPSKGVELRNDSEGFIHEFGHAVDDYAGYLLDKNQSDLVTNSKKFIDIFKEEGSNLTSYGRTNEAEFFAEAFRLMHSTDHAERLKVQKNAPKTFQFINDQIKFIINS
Autofluor counter: counter-screen for toxin protease inhibitors: compound fluorescence; compound autofluorescence counterscreen, microsphere flow cytometry; active compounds read high; fluorescence intensity (test concentration not listed); 360,000 compounds, 3.1% hits; in the data active = fluorescence intensity above about 16000; inconclusive = no clear call, values can overlap the other calls
3CLpro inhibitor: SARS-CoV 3CLpro protease inhibition; P0C6X7; recombinant SARS-CoV 3CLpro, quenched FRET peptide cleavage; inhibition, % at 6 µM; 290,000 compounds, 0.14% hits; in the data active = inhibition above about 12%
CCHFV vOTU inh: blocks the CCHF virus ovarian tumor domain protease | 370,000 compounds, 0.55% hits | CCHFV vOTU protease, Pep-AMC fluorescence | inhibition, % at 11.5 µM; in the data active = inhibition above about 30%; note: 0% = vehicle wells with enzyme and 100% = no enzyme wells
BoNT-A LC inh2: BoNT A light chain protease inhibition; inhibition, % at 10 µM; multiplex microsphere protease substrate cleavage, flow cytometry; AID 588499; 360,000 compounds, 0.17% hits; note: plate controls were buffer without enzyme for full effect and enzyme alone for no effect
The depositor's hits bear a star; u = inconclusive; x = no result given. An excerpt weighted towards active compounds, which were near 3.9% of everything screened. Cut-off read from the data, not from the text of the source, unless noted: active = inhibition above about 30%; inconclusive = no clear call, values can overlap the other calls; inactive = below that.

SMILES	BoNT F protease	Anthrax LF prot	Autofluor counter	3CLpro inhibitor	CCHFV vOTU inh	BoNT-A LC inh2
COc1ccc(/C=N/OC(=O)Nc2ccccc2OC)cc1	-17	-9	3457	2	-1	0
CCOC(=O)c1c(-c2ccccc2)n(C)c2ccc(O)cc12	6	-4	10740	-2	2	1
CCOC(=O)C1=C(C)NC(=O)C(C(N)=O)C12CCCC2 (stereo not given)	-4	-3	23702*	3	3	u
CCOc1ccc(OCCSc2nc(C)cc(=O)[nH]2)cc1	-2	0	2771	-6	12	0
CSc1ccccc1NC(=O)Nc1cccc(Cl)c1Cl	0	1	20444*	-1	3	0
Cc1nnc(NC(=O)CSc2nnc(CC(=O)Nc3ccccc3C)n2C)s1	-39	14	2988	5	5	-2
CCOc1ccc(NC(=O)CN(C)C(=O)CN2C(=O)c3ccc([N+](=O)[O-])cc3C2=O)cc1OCC	1	2	5736	x	-1	1
C=CCC[C@H](CCCCC)OC(=O)/C=C/[C@H](O)[C@@H](O)C[C@H](O)CC=C	-1	-4	4188	x	20	-1
CCn1c2ccccc2c2cc(/C(C)=N/O)ccc21	-5	-3	1969	-1	3	0
N#C/C(=C/c1ccc(N2CCCCCC2)o1)c1ccc(Cl)cc1	1	-4	22830*	-2	x	7
O=C(NCc1ccc(F)cc1)C1CCCN(C(=O)Nc2ccc(F)cc2)C1 (stereo not given)	-3	1	2942	-1	8	0
O=C(Nc1c(C(=O)N2CCOCC2)cnn1-c1ccccc1)c1ccccc1	5	-2	11466	3	4	-1
O=C(Nc1ccc(C(F)(F)F)cc1)N1CCN(c2ccnc3cc(Cl)ccc23)CC1	-14	u	4244	-1	0	1
CC(C)Cn1cc(C(=O)NCCCN2CCC(C)CC2)c2c3ccccc3n(C)c2c1=O	-5	-2	5431	x	-10	0
CCOc1ccc(C(=O)NC2CCN(S(=O)(=O)c3ccccc3)CC2)cc1	38*	0	2800	3	-11	1
COCCCNC(=S)NNC(=S)Nc1ccc(F)cc1F	0	-1	21111*	3	1	u
Cc1cc(NC(=O)CSc2nc3cc(Cl)ccc3s2)no1	-4	-1	3414	-1	0	-1
Cc1c(NC(=O)CSc2nncc3ccccc23)c(=O)n(-c2ccccc2)n1C	2	-6	20089*	-4	2	u
N/C(Cc1ccc(Cl)cc1)=N\OC(=O)c1ccccc1	42*	-1	4345	0	9	1
CCCC[C@H]1C2CC(OC(=O)Nc3ccc(Br)cc3)C(C2)[C@H]2CCCCN21 (stereo not given in full)	x	x	x	x	-2	x
CC1(C)N=C(N)NC(Nc2cccc(Br)c2)=N1	1	6	4508	0	8	0
CC(=O)Nc1c(O)nc(SCC(=O)Nc2sc3c(c2C#N)CCCCCC3)[nH]c1=O	2	-4	19485*	3	4	3
CN(C)CCN(C)C1CN(CCc2ccccc2)S(=O)(=O)C1 (stereo not given)	1	0	5991	x	3	1
CCCNC(=O)COC(=O)c1ccc(OCC(=O)Nc2ccccc2OC)c(OC)c1	10	0	4248	1	-8	1
COc1ccc(-c2cc(-c3c(O)c(OC)c4occc4c3OC)[nH]n2)cc1	-5	-7	21696*	-1	4	u
SMILES	BoNT F protease	Anthrax LF prot	Autofluor counter	3CLpro inhibitor	CCHFV vOTU inh	BoNT-A LC inh2
CS(=O)(=O)N(Cc1ccccc1)c1ccccc1C(=O)Nc1ccccc1C(=O)NCc1ccco1	-2	-5	23578*	2	3	-2
Cc1cc[n+]2c3c(cccc13)CCC2	-5	-12	20480*	4	-4	0
O=C(/C=C/c1ccco1)NC(=S)Nc1ccccc1N1CCCC1	-5	-2	1990	1	22	0
CCOC(=O)c1ccc(NC(=O)CN2C(=O)CNC2=O)cc1	-3	0	23272*	-1	-10	-3
COCCCn1c(C)cc(C(=O)CN2c3cccc4cccc(c34)S2(=O)=O)c1C	-8	1	3726	x	-1	0
O=C(Nc1ccc(OCC(=O)N2CCOCC2)cc1)c1ccccc1Cl	-6	4	6435	-1	-13	-2
O=C(OCCCN=C1NS(=O)(=O)c2ccccc21)c1ccccc1F	4	-11	20170*	-3	6	3
COc1ccc(-c2cc(C(=O)N3CCCCC3)no2)cc1OC	-1	0	23544*	1	-8	-1
CN(C)CCOc1ncnc2c1oc1ccccc12	3	0	18425*	-7	-10	3
COc1ccc(F)cc1CN1CCN(CC(=O)Nc2ccccc2C(=O)NC2CC2)CC1	-1	5	3841	x	0	1
COC(=O)c1cn(-c2ccc(F)cc2)c(=O)c2ccccc12	7	3	4520	2	3	2
CCN(c1ccc(N=Cc2c(O)n(Cc3ccc(OC)cc3)c(=O)c3ccccc23)cc1)C(C)C	52*	13	55670*	-6	5	37*
COc1cccc(-c2nc(N)nc(SC)c2C#N)c1	3	-5	4166	-3	-2	0
CC(=NNC(=S)N1CCCCC1)c1ccccn1	73*	87*	3169	x	-4	28
COc1ccc(NC(=O)Nc2ccc(F)c(F)c2)c(OC)c1	-3	-1	2022	4	-9	-1
COc1ccc(OC)c(NC=C2C(=O)OC3(CCCCC3)OC2=O)c1	14	2	18401*	-3	5	10
COc1ccccc1CNC(=O)Nc1cccs1	-10	1	3241	-3	-5	0
O=C(NCc1cccnc1)c1sc2ccccc2c1Cl	-7	-2	24841*	7	-2	u
Cc1ccc(NC(=O)CC2SC3=NCCN3C2=O)cc1 (stereo not given)	0	0	22351*	-1	-8	2
COc1ccc(-c2nc(C#N)c(NCc3ccccc3Cl)o2)cc1	4	0	20055*	-4	4	u
CC1CCCN(C(=O)C(=O)Nc2ccc3nc4n(c(=O)c3c2)CCCCC4)C1 (stereo not given)	-3	-11	6329	-8	-5	-1
CC(=O)Nc1nonc1NC(=O)CSc1nc2ccccc2o1	0	-2	22359*	2	9	0
